In the supplement of paper PMC10338343:
± gives the standard deviation. The full ranking holds about 6,600 sequences; the median of “pre-steady-state target cleavage rate” is about 0.07, and the highest 2% start at about 0.72. The sample holds the highest values, similar sequences and a random draw of the others, so the mix is not that of the screen.

test system: MIWI (PIWIL1) piRISC loaded with Kctd7 piRNA (30 nt); assay: pre-steady-state target cleavage rate (min^-1); MIWI and MILI are mouse PIWI proteins and EfPiwi is from a freshwater sponge; tags in brackets are library labels; higher = faster piRNA-guided slicing of the target; conditions: guide: Kctd7 piRNA 5'p-UGUUAAUCUCUCAGAGAAGGUGACAGUGAU; auxiliary factor: 500 nM mouse GTSF1
Experimental: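 Cleave-'n-Seq: a library of target RNAs (target site embedded in constant flanks, ACAGCATTCCGCGTTAGTGATATCCG... 5' flank; DNA-blocked outside the site) at 0.1 nM was incubated with 1 nM active mouse MILI or MIWI piRISC (synthetic 5'-monophosphorylated piRNA guide) with or without 500 nM mouse GTSF1 at 33 °C for 1 min to 16 h. Uncleaved targets were sequenced and normalised to non-target controls, and the pooled three trials were fitted to a burst-and-steady-state model to give the pre-steady-state cleavage rate (min^-1; k3 is constrained to at most 1e-4). Sequence is the target site only; target names encode pairing extent (gX:gY) and contiguous / 1-mismatch / 2-mismatch / bulge geometry. Fits with R² ≤ 0 are excluded.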

| Sequence | pre-steady-state target cleavage rate |
| --- | --- |
| AUCUACUGUCACCUUCUCUGAGAGAUUAACA | 0.719 ± 0.041 |
| UACACUGUCACCUUGUCUGAGAGUUUAACA | 0.442 ± 0.11 |
| AUCACUGUCACCUUUCUCUGAGAGAUUAACA | 0.599 ± 0.034 |
| UAGUGUCUCACCUUCUCUGAGAGAUUAUCA | 0.239 ± 0.033 |
| AUCACUGUCACCUUCUCUGAGAGAUUAACA [g2:g30:cont:t1A] | 0.734 ± 0.035 |
| UUCACUGUCACGUUCUCUGAGAGAUUAACA | 0.681 ± 0.035 |
| AUCACUGUCACCUUCACUGAGAGAUUUACA | 0.511 ± 0.082 |
| UUCACUGUCACCUUCUCUGAGAGAUUAACA [g2:g29:cont:t1A] | 0.717 ± 0.03 |
| AUCACUGUACCUUCUCUGAGAGAUUAACA | 0.769 ± 0.051 |
| UACACUGUCCACCUUCUCUGAGAGAUUAACA | 0.496 ± 0.038 |
| UAGUGACACAGCUUCUCUGAGAGAUUAUGA | 0.00591 ± 0.0022 |
| UAGUGUGUCACCUUCUCUGAGUGAUUAUCA | 0.00944 ± 0.0044 |
| UAGACUGUACACCUUCUCUGAGAGAUUAACA | 0.779 ± 0.055 |
| UAGACUGUCACCUACUCUGAGAGAUUAACA | 0.666 ± 0.049 |
| UAGUGACAGUGGAAGUCUGAGACAUAAACA | < 0.0001 |
| UACACUGUCACCUUGUCUGAGAGAUUUUGA | 1.02 ± 0.24 |
| AUGACUGUCAGCUUCUCUGAGAGAUUAACA | 0.721 ± 0.046 |
| UUUCACUGUCACCUUCUCUGAGAGAUUAACA | 0.415 ± 0.04 |
| UACACUGUCACCUUCACUGAGAGAUUUUGA | 0.302 ± 0.099 |
| UACACUCAGACCUUCUCUGAGAGAUUAAGA | 0.0222 ± 0.0091 |
| UAGACUGUCACCGUUCUCUGAGAGAUUAACA | 0.625 ± 0.041 |
| UACACUGUCAACUUCUCUGAGAGAUUAACA | 0.796 ± 0.035 |
| UUCUCUGUCACCUUCUCUGAGAGAUAUUGA | 0.0992 ± 0.024 |
| UAGUGAGUCACCUUCACUCAGAGAUUAACA | 0.0317 ± 0.0057 |

| Sequence | pre-steady-state target cleavage rate |
| --- | --- |
| UACACUGACACCUUCUCUGAGAGUUUAACA | 0.904 ± 0.3 |
| UAGCCUGUCACCUUCUCUGAGAGAUUAACA | 0.752 ± 0.056 |
| UUCACUGUUACCUUCUCUGAGAGAUUAACA | 0.342 ± 0.032 |
| UUCACUGUCACCGUUCUCUGAGAGAUUAACA | 0.729 ± 0.032 |
| UAGAGUGACACCUUCUCUGAGAGAUUAACA | 0.55 ± 0.023 |
| UAGUCUGUCACCUUCACUGAGAGAUUUUGA | 0.176 ± 0.046 |
| UUGACUGUCACCUUCUCUGUGAGAUUAACA | 0.267 ± 0.011 |
| AUCUCUGUCACCUUCUCUCAGAGAUUAACA | 0.105 ± 0.0088 |
| UAGUGACACACGUUGUCUGAGAGAUUAACA | 0.0596 ± 0.011 |
| UAGUGACUCACCCUCUCUGAGAGAUUAACA | 0.415 ± 0.045 |
| UAGAGACUCACCUUCUCUGAGAGAUUAUGA | 0.0764 ± 0.014 |
| AACACUGUCACCUUCUCUGAGAGAUUAUGA | 0.101 ± 0.021 |
| UAGUGACACACCUUCUCUGAGUGAAUAACA | 0.00377 ± 0.0036 |
| AUACACUGUCACCUUCUCUGAGAGAUUAACA | 0.752 ± 0.05 |
| UAGUGACACACCUUCUCAGAGUGAUUAACA | 0.00558 ± 0.0037 |
| UUCACUGUCACCAUCUCUGAGAGAUUAAGA | 0.134 ± 0.025 |
| UACACUGUCGACCUUCUCUGAGAGAUUAACA | 0.229 ± 0.026 |
| UAGUGACAGUCCCUUCUCUGAGAGAUUAACA | 0.611 ± 0.046 |
| AUCACCGUCACCUUCUCUGAGAGAUUAACA | 0.67 ± 0.026 |
| UUCACUGUCACCUUCUCCUGAGAGAUUAACA | 0.795 ± 0.21 |
| AAGACUGUCACCUUCUCUGAGAGAUUAAGA | 0.238 ± 0.037 |
| UUCAGUGUCACCUACUCUGAGAGAUUAACA | 0.509 ± 0.033 |
| UAGUGACUCACCUUCUCUGAGAGAAUAAGA | 0.02 ± 0.0073 |
| UAGUGACAGACCUUCUCUGAGACAUUAACA | 0.039 ± 0.0076 |

| Sequence | pre-steady-state target cleavage rate |
| --- | --- |
| UACACACUCACCUUCUCUGAGAGAUUAACA | 0.568 ± 0.044 |
| UAGUGACUCACCUUCUCUGACACAUUAACA | 0.00928 ± 0.0035 |
| UACACUCUCACCUUCACUGAGAGAUUAACA | 0.256 ± 0.02 |
| UACACUGUCACGUUCUCUGAGAGAUUAACA | 0.743 ± 0.037 |
| AUCACUGUCAGCUUCUCUGAGAGAUUAACA | 0.802 ± 0.044 |
| UUCACAGUCACCAUCUCUGAGAGAUUAACA | 0.747 ± 0.039 |
| AUCACUGUCAUCUUCUCUGAGAGAUUAACA | 0.827 ± 0.041 |
| UAGUCUGUCACCUUCUGUGAGAGAUAAACA | 0.0539 ± 0.0081 |
| AUCACUGUCACCUUCUCUGAGAAUUAACA | 0.366 ± 0.11 |
| UUCACUGUCAGGUUCUCUGAGAGAUUAUGA | 0.0127 ± 0.003 |
| UAGACUGUCACCUUCUCUGAGAGAUUAAA | 0.141 ± 0.018 |
| AUCACAGUCACGUUCUCUGAGAGAUUAACA | 0.737 ± 0.026 |
| UACCACUGUCACCUUCUCUGAGAGAUUAACA | 0.773 ± 0.044 |
| UAGUGACAGUGGUUUCUGAGAGAUUAACA | < 0.0001 |
| UAGUCUUUCACCUUCUCUGAGAGAUUAACA | 0.265 ± 0.015 |
| AUCACUGUCACCUUGACUGAGAGAUUUUGA | 0.839 ± 0.22 |
| UACACUUGUCACCUUCUCUGAGAGAUUAACA | 0.631 ± 0.088 |
| AACACUGUCACCAUCUCUGAGAGAUUAACA | 0.77 ± 0.035 |
| UAGUCAGUCACCAUCUCUGAGAGAUUAACA | 0.706 ± 0.04 |
| UACACUGUCACCUUCUCUGAGAGAUUAACU [g2:g28:cont:t1U] | 0.494 ± 0.059 |
| UUCACUGUUCACCUUCUCUGAGAGAUUAACA | 0.633 ± 0.036 |
| UACUCUGUCACCUUCUGUGAGAGAUUAACA | 0.533 ± 0.025 |
| UUCACUGUCGCCUUCUCUGAGAGAUUAACA | 0.665 ± 0.043 |
